This passage reports binding signal results from article PMC12136788.

T1: UNK ZnF1-6 (called full-length) (human, UniProt Q9C0B0 30-357)
T1 sequence: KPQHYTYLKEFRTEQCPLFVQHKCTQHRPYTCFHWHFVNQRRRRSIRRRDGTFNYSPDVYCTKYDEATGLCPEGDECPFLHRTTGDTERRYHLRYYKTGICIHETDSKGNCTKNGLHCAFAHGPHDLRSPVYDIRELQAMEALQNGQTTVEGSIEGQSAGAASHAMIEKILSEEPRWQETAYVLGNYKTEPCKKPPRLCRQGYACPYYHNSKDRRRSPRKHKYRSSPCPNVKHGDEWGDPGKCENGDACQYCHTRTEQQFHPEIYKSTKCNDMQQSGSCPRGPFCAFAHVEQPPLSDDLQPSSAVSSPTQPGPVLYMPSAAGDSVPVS

B1: chr12:76028832:76028933:-|3pUTR|ENSG00000139289|msi1|total|mutant (ssRNA)
RNA: GGGAGUUCUACAGUCCGACGAUCAAAGGAAAAGACUGGAUAAACACAGGAUUUUCAGUAAGAAAACAACCCCAGUCUUGUCUCCGAAGCCACUUGUUGAGGAGUCUGUUGGGGGAAAAAAGAGGAUAUGCUUUUAAAGGCCGACAACAGAGGAUUGAGCAUCA
B2: chr3:27418507:27418620:-|CDS|ENSG00000033867|unk|FALSE|bound_elsewhere (ssRNA)
RNA: GGGAGUUCUACAGUCCGACGAUCUGAUGUAGCUUAUAAAGCAAAAGACAGAAAUGACCUCUUAUCUGGAAUUGAUGAAUUUUUAGAUCAAGUAACUGUCCUACCUCCAGGAGAGUGGGAUCCUUCUAUACGCAUAGAACCACCCAACAGAGGAUUGAGCAUCA
B3: chr11:35619468:35619569:+|CDS|ENSG00000179431|unk|FALSE|unique (ssRNA)
RNA: GGGAGUUCUACAGUCCGACGAUCCCCCCUCCGGGAUGCCGGGGGUGAGCUGGCCAACCUCAGCCAGGCGGAGCUGGUGGACCUAGUACAAUGGACCGACUUAAUCCUUUUCGACUACCUGACGGCCAACUUCGACCGGCUCGUCAACAGAGGAUUGAGCAUCA
B4: chr5:91369659:91369760:-|3pUTR|ENSG00000113369|msi1|total|mutant (ssRNA)
RNA: GGGAGUUCUACAGUCCGACGAUCUCAGCAUUUUCCAAGGUACCAAGUGUACUUAUUUUGUUGUUGUUGUUGUUGUUGUAUUUCCGAAGGAAUUCAGCUCUGAUGUUUUUAAAGAAAACCAGCAUCUCUGAUGUUGCAACAUACCAACAGAGGAUUGAGCAUCA
B5: chr9:35056615:35056731:-|3pUTR|ENSG00000165280|msi1|FALSE|unique (ssRNA)
RNA: GGGAGUUCUACAGUCCGACGAUCCCCUAUCCAACCUGGGUAGGUGGGUAGGGGCCACAGUUGCUGGAUGUUUAUAUAGAGAGUAGGUUGAUUUAUUUUACAUGCUUUUGAGUUAAUGUUGGAAAACUAAUCACAAGCAGUUUCCAACAGAGGAUUGAGCAUCA
B6: chr6:149379354:149379455:+|CDS|ENSG00000055208|msi1|FALSE|bound_elsewhere (ssRNA)
RNA: GGGAGUUCUACAGUCCGACGAUCAGGGGUGGUGUCCCCUACCUUUGAACUUACAAAUCUUCUUAAUCAUCCUGAUCAUUAUGUAGAAACCGAGAAUAUUCAGCACCUCACGGACCCUACAUUAGCACAUGUGGAUAGAAUAAGCAACAGAGGAUUGAGCAUCA
B7: chr17:81921741:81921842:-|3pUTR|ENSG00000197063|msi1|total|mutant (ssRNA)
RNA: GGGAGUUCUACAGUCCGACGAUCAAUUAUAUGUUUAAAAGUUAAAGAAAAAAGAGCUGCAGAGUAUUUAUAAAACUGUCUUUCCGAAAAAAAACAAGCAAGAAGACCAUUUGACCAUAUGAAUGGAAAAGGGAAGAAAGUAUACAACAGAGGAUUGAGCAUCA
B8: chr1:110947961:110948399:-|CDS|ENSG00000121931|control|control|control (ssRNA)
RNA: GGGAGUUCUACAGUCCGACGAUCAAGUCAUUUCUUCAAUAAAAAUUAUACCGAAGAUAUUUUCCCAGUGACACCACCGGAGUUAGAAGAAACCAUUCGAGAUGAAAAAAUAAGAAGACUUAAGCAGGUGCUGAGAGAGAAAGACAACAGAGGAUUGAGCAUCA
B9: chrX:153456492:153456651:-|CDS|ENSG00000213397|control|control|control (ssRNA)
RNA: GGGAGUUCUACAGUCCGACGAUCAUGGAGCACUUCGAGGACACCAGGGAGAAGAACGAGGCCUUGCUGGGGGAGCUCUUCUCUAGCCCCCACCUGCAGAUGCUCCUGAAUCCAGAGUGCGACCCGUGGCCCCUGGACAUGCAGCAACAGAGGAUUGAGCAUCA
B10: ENSG00000130720:stop:overlap|stop_codon|ENSG00000130720|stop_codon|NA|stop_codon (ssRNA)
RNA: GGGAGUUCUACAGUCCGACGAUCGCUGGCAGUACUCACUCAAGUUCUCUGAGAUGAAGAUCCGGCCGGUCCGGGAGGACCGCUAGACUGGUGCACCUUGUCCUUGGCCCUGCUGGUCCCUGUCGCCCCAUCCCCGACCCCACCCAACAGAGGAUUGAGCAUCA
B11: chr3:89481969:89482070:+|3pUTR|ENSG00000044524|msi1|total|mutant (ssRNA)
RNA: GGGAGUUCUACAGUCCGACGAUCAUAUGUGUUUACUUUAAACUUGUCUUUUCAAAAUAUUACUCAGUUUAUGUUGUACAAUGCCGAUGGCCUCUUACUAAUGUAAAAUGAUUUGCCGUGGAAACAUUUAUAUUUUUAUAAUAACAACAGAGGAUUGAGCAUCA
B12: chr4:123402332:123402450:+|CDS|ENSG00000164056|unk|total|mutant (ssRNA)
RNA: GGGAGUUCUACAGUCCGACGAUCGACGAAGGGGAUUCCUAUUCAGAUAAUCCUUGCUCCUGUUCACAAUCACACUGCUGCUCCCGAUACCUGUGUAUGGGAGCCAUGUCUUUAUUUUUACCUUGCUUACUCUGUUAUCCUCCUCAACAGAGGAUUGAGCAUCA
B13: chr1:198253062:198253183:+|CDS|ENSG00000151414|unk|total|mutant (ssRNA)
RNA: GGGAGUUCUACAGUCCGACGAUCAUGGGCUAUAAUACAUCCGCCAACUUUCGAACCGAAAAGAAAAUUGGUCGCGGACAAUUCCGUGAAGUUUACCGAGCAGCCUGUCUCUUGGAUGGAGUACCAGCCGCUUUAAAAAAAGUGCAACAGAGGAUUGAGCAUCA
B14: chr6:144852070:144852171:+|3pUTR|ENSG00000152818|unk|FALSE|unique (ssRNA)
RNA: GGGAGUUCUACAGUCCGACGAUCAAGUCCUUAAUAGUUCUUGAAACUCCUAGUUGUUUUCUUGUUGAAAGCAGACACACAUUUAGUGCACGGCUUAUUUUACCUUUCGGGUGAAAGAUCAGAUGUUUUUAUACCCUUCACUUGCAACAGAGGAUUGAGCAUCA
B15: chr22:36281679:36281692:-|3pUTR|ENSG00000100345|msi1_unk|total|mutant (ssRNA)
RNA: GGGAGUUCUACAGUCCGACGAUCUCUUGUGUCUACUCCCGGACUGGGCCCGAGGGUGGUUUACCUGCACCGUUGACUCAGUACCGUUUAAAAAUCUGCCACCUGCACAGGUAUUUUUGAAAGCAAAAUAAGGUUUUCUUUUUUCAACAGAGGAUUGAGCAUCA
B16: chr7:137227872:137228000:-|3pUTR|ENSG00000105894|msi1_unk|total|mutant (ssRNA)
RNA: GGGAGUUCUACAGUCCGACGAUCGGAACAUAAAAAGGACAUCAGCAAACAGGAUCAGUUAACUAUUGCAUUUAUAUGUACCGCCGGCUUUGUAUUCAAAAAUUAUCUACCGCUAAGUACACAAUAAGCAAAAACAAAAAGAAACAACAGAGGAUUGAGCAUCA
B17: ENSG00000165476:stop:overlap|stop_codon|ENSG00000165476|stop_codon|NA|stop_codon (ssRNA)
RNA: GGGAGUUCUACAGUCCGACGAUCAAGAGGUGCGGUACGGGUCACUAAAAUACAAAGUGAAGAAACGACCACAAGUGUAUUUUUAGUCAUCUACACGUCAAAUAUCCCAAGACAGAUUAUGCUAAAUACAUCGACUUCAUCUUCCAACAGAGGAUUGAGCAUCA
B18: ENSG00000138660:stop:overlap|stop_codon|ENSG00000138660|stop_codon|NA|stop_codon (ssRNA)
RNA: GGGAGUUCUACAGUCCGACGAUCCUGUAUUAGAACUGUCUGAUUCUGGCAUAAGGCAUUCUGACACAGAUCAACAGACUCGAUAGGGUAAAAUUGUGUGACCUUGUUUAUCAGUUAUGACCAAAUGUUAAAAACCAACUAGAACAACAGAGGAUUGAGCAUCA
B19: chr3:11557161:11557262:-|3pUTR|ENSG00000144560|msi1|total|mutant (ssRNA)
RNA: GGGAGUUCUACAGUCCGACGAUCCCUCUGACUUUAUACUGUUAUUACUGCAUUUAUUAUUUGCUAUAUUAACCGCUACUAACCCGAAAUCCGAUGAAGCAAGCAUGACAGACACAGCUGUGGAGGUCACAGCUGCUCCUUUUUCAACAGAGGAUUGAGCAUCA
B20: ENSG00000198589:be:win_7201|CDS|ENSG00000198589|bound_else_gene|NA|bound_elsewhere_windowed (ssRNA)
RNA: GGGAGUUCUACAGUCCGACGAUCGAGAGUGAAUUUGUUUCCUGCCAGCUUCACCAAUGGAUUGAUCUCAUUUUUGGCUAUAAACAGCAAGGACCAGAAGCUGUCCGAGCCCUCAAUGUGUUCUAUUACUUGACCUAUGAAGGACAACAGAGGAUUGAGCAUCA
B21: ENSG00000124766:be:win_1851|3pUTR|ENSG00000124766|bound_else_gene|NA|bound_elsewhere_windowed (ssRNA)
RNA: GGGAGUUCUACAGUCCGACGAUCAGAGACUUGAAGGAGUCUCCCCCUUCCUGCAUCACCACCUUGGUUUUGUUUUAUUUUGCUUCUUGGUCAAGAAAGGAGGGGAGAACCCAGCGCACCCCUCCCCCCCUUUUUUUAAACGCGCAACAGAGGAUUGAGCAUCA
B22: chr9:125236489:125236593:-|3pUTR|ENSG00000044574|msi1_unk|total|mutant (ssRNA)
RNA: GGGAGUUCUACAGUCCGACGAUCUGCCGACACUGAUCUGCCCGUGCUGUAAUAUUGUAAAUACUGGACUCAGGAACUUUUGUCCGGAAAAAAUUGAAAGAACUUAAGUCUCGAAUGUAAUUGGAAUCUUCACCUCAGAGUGGACAACAGAGGAUUGAGCAUCA

The full ranking holds about 5,800 sequences; the median of “enrichment r” is about 0.68, and the highest 2% start at about 11. These entries were drawn from the full list.

The target of this test is T1, UNK ZnF1-6 (called full-length). The test can be described thus: nsRBNS (natural sequence RNA bind-n-seq); RBNS binding buffer (assumed for nsRBNS): 25 mM Tris pH 7.5, 150 mM KCl, 3 mM MgCl2, 0.01% Triton X-100, 500 ug/ml BSA, 20 U/ml SUPERase-In, 4 C; UNK is unkempt and MSI1 is Musashi-1; names of the RNAs are library labels; protein concentration not given here; high values mean tight binding.
B1 gave a binding signal of 0.52 enrichment R.
In turn, B2 displayed a binding signal of 0.413 enrichment R.
For the molecule B3, the binding signal came out at 0.618 enrichment R.
Turning to B4, the binding signal was 0.292 enrichment R.
The value for B5 was 0.815 enrichment R; that for B6 was 0.615 enrichment R.
To B7 belongs 0.865 enrichment R; to B8, 0.797 enrichment R.
To B9 belongs 0.759 enrichment R; to B10, 1.34 enrichment R; to B11, 0.702 enrichment R.
In turn, B12 displayed a binding signal of 0.585 enrichment R.
The value for B13 was 0.411 enrichment R; that for B14 was 0.969 enrichment R; that for B15 was 0.546 enrichment R.
To B16 belongs 0.517 enrichment R.
As for B17, the binding signal is 0.648 enrichment R.
Molecule B18 registered a binding signal of 0.713 enrichment R.
To B19 belongs 0.51 enrichment R.
The value for B20 was 0.478 enrichment R; that for B21 was 0.704 enrichment R; that for B22 was 0.446 enrichment R.
